# Many of the other results were omitted from the sample, so hits are more common in it than they were.
# Algae TAG accum: inducers of triacylglycerol accumulation in Chlamydomonas reinhardtii algae; hit rate 0.84% among 44,000; AID 1159537; Chlamydomonas reinhardtii TAG, Nile Red fluorescence, 72 h; calls only at 10 µM (by protocol); call rule not given here;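 also: hits raise Nile Red signal meaning more stored TAG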
# Calls only; – = inactive; + = active, no number.
SMILES,Algae TAG accum
CCN(Cc1ccccc1)Cc1ccc(N(C)C)cc1,–
CCOc1ccc(S(=O)(=O)N2CCN(c3ccccc3OC)CC2)cc1,–
COc1ccc(-c2nc3cc(NC(=O)c4ccccc4)ccc3o2)cc1,–
CCSc1nc(O)c(CC)c(=O)n1C1CCCCC1,–
O=C(Nc1ccccc1O)c1ccc([N+](=O)[O-])cc1,–
CN1CCCN(Cc2ccco2)CC1,–
Cc1cc(=O)[nH]c(NCc2ccccc2)n1,–
Brc1ccc2ncnc(N3CCN(Cc4ccccc4)CC3)c2c1,+
Cc1ccc(C(=O)c2ccc(N3CCN(C(=O)c4cccs4)CC3)c(F)c2)cc1C,–
COc1cccc(N(CC(=O)Nc2ccccc2C(=O)NCc2ccccc2)S(C)(=O)=O)c1,–
CN(CC(O)COc1ccc(Br)cc1)C1CCCCC1 (stereo unspecified),+
C#CCN1C(=O)C(=O)c2cc(Br)ccc21,–
CCN1CCC(N2CCN(c3ccc(Cl)cc3)CC2)CC1,+
COc1ccccc1N1CCN(C2CCN(C3CCC(c4ccccc4)CC3)CC2)CC1 (stereo unspecified),–
Cc1cc(Oc2ccc([N+](=O)[O-])cc2)nc(NCc2ccccc2)n1,–
O=C(c1ccccc1)N1CCN(Cc2ccncc2)CC1,–
O=C(Nc1nc(-c2ccc(S(=O)(=O)N3CCCCCC3)cc2)cs1)c1ccco1,–
O=C(Nc1ccccc1-c1ccccc1)C(Cl)(Cl)Cl,–
Cc1ccc(NC(=O)C(=O)NC2CCCC2)cc1Cl,–
CCN1CCN(CC2CCCCC2)CC1,–
C=CCN1C(=O)C(=O)c2cc(Br)ccc21,+
O=C(Nc1ccc(Oc2ccc(NC(=O)c3cccnc3)cc2)cc1)c1cccnc1,–
C/C=C(\C)CN1CCN(c2ccc(C)cc2)CC1,+
Clc1ccc(OCCn2ccnc2)c(Br)c1,–
CCC(=O)N1CCN(c2ccc([N+](=O)[O-])c(NCc3ccco3)c2)CC1,–
SMILES,Algae TAG accum
COc1cc(C)c(CN2CCCN(C)CC2)cc1C,+
COc1ccc(CN2C(=O)CC(Cc3ccccc3)C2=O)cc1 (stereo unspecified),–
Cc1cccc(C)c1NC(=O)c1ccc(N(Cc2ccccc2)S(C)(=O)=O)cc1,–
Clc1ccc(OCCn2ccnc2)c(Cl)c1,–
CC(C)NC(=O)c1ccccc1NC(=O)c1ccc(Cl)cc1,+
CC(=O)Nc1ccc(NC(=O)COc2c(C)cc(Cl)cc2Cl)cc1,–
CN1CCN(Cc2cccc(Oc3ccccc3)c2)CC1,+
CC1(C(=O)O)CCC(C(=O)Nc2cccc(C(=O)O)c2)C1(C)C (stereo unspecified),–
Brc1ccc2ncnc(N3CCOCC3)c2c1,–
CN1CCC(N(C)Cc2ccc(Cl)c(Cl)c2)CC1,–
c1cc2c(cc1CN1CCOCC1)OCO2,–
C/C(=C\c1ccccc1)CN1CCOCC1,–
CC(C)c1ccc(C(=O)Nc2ccccc2C(N)=O)cc1,–
COc1ccc(CN2CCCC(O)C2)cc1C (stereo unspecified),–
Cc1cc(C)c(OCCCCN2CCNCC2)c(C)c1,+
CS(=O)(=O)C1=C(O)C(=O)N(c2ccccc2)C1c1ccc(Br)cc1 (stereo unspecified),–
Clc1ccc(CN2CCCCCC2)cc1,+
CC(=O)c1ccc(NC(=O)CNC(=O)C2CCCCC2)cc1,–
COc1ccc(S(=O)(=O)N2CCC(C(=O)Nc3cccc(Cl)c3C)CC2)cc1,–
NC(=O)CSc1cccc2cccnc12,–
Clc1ccc(CN2CCC(N3CCCCCC3)CC2)cc1,–
COc1ccc(CNC2CCCC(C)C2)cc1 (stereo unspecified),+
CC1(C)C=Cc2c(nc3ccccc3c2NCc2ccccc2)C1,–
C(=C\c1ccccc1)/CN1CCN(c2ncccn2)CC1,–
CN1CCCN(Cc2ccc([N+](=O)[O-])o2)CC1,+
SMILES,Algae TAG accum
COc1ccccc1N1CCN(C2CCN(Cc3ccc4c(c3)OCO4)CC2)CC1,–
O=C(Nc1ccc2oc(-c3ccncc3)nc2c1)c1ccccc1,–
O=C(Nc1ccc(Oc2ccccc2)cc1)C1CCN(C(=O)c2ccc(Cl)cc2)CC1,–
Cc1cc(Br)ccc1OCCN1CCOCC1,–
Cc1cc(N2CCCCC2)nc(N)n1,–
CCOC(=O)N1CCN(C/C(C)=C/c2ccccc2)CC1,–
O=C(CCC1CCCCC1)NCc1ccc2c(c1)OCO2,–
CCn1cc(CNC(=O)c2ccc(Cl)cc2[N+](=O)[O-])cn1,–
OC1CCN(Cc2cccc(Oc3ccccc3)c2)CC1,–
CN1CCC(N(C)Cc2cccc(Oc3ccccc3)c2)CC1,+
CC(C)c1ccc(NS(=O)(=O)c2cccs2)cc1,–
O=C(Nc1ccccc1C(=O)Nc1ccc([N+](=O)[O-])cc1)c1ccccc1,–
Fc1ccc(F)c(CN2CCOCC2)c1,–
Cc1cc(Br)ccc1OCCCN1CCOCC1,–
NC(=O)C1CCN(CC2CC=CCC2)CC1 (stereo unspecified),–
C=CCc1cc(C)ccc1OCCCCN1CCN(C)CC1,–
CC(C)c1ccc(CN(C)C2CCN(C)CC2)cc1,–
C=CCc1cc(C)ccc1OCCN1CCN(C)CC1,–
C=CCc1cc(Cl)ccc1OCCN1CCN(C)CC1,+
CC(=O)c1cc(F)c(N2CCN(C(=O)c3cc(F)c(F)cc3C)CC2)cc1C,–
Cc1cc(Br)ccc1OCCOCCN1CCOCC1,+
CCOC(=O)O/N=C(N)/C(N)=N/OC(=O)OCC,–
Cc1cc(NCc2ccccc2)nc(N2CCOCC2)n1,+
O=C(Nc1ccc2oc(-c3ccccc3)nc2c1)c1ccc([N+](=O)[O-])o1,–
CN1CCN(NC(=O)Nc2ccc(Cl)c(Cl)c2)CC1,–
SMILES,Algae TAG accum
CC(=O)Nc1ccc(S(=O)(=O)N2CCN(CC3CC=CCC3)CC2)cc1 (stereo unspecified),–
COc1ccc(C2C(C(C)=O)=C(O)C(=O)N2CCCO)cc1 (stereo unspecified),–
COc1ccccc1CN1CCN(Cc2ccc3c(c2)OCO3)CC1,–
O=[N+]([O-])c1ccc(CN2CCN(c3ccccc3)CC2)o1,–
CC(C)(Oc1ccc(Cl)cc1)C(=O)N1CCN(c2ccccn2)CC1,–
Cc1cc(C)c(NC(=O)COc2ccccc2[N+](=O)[O-])c(C)c1,+
Cc1cc(C=O)c(C)n1-c1ccc(O)cc1,–
COc1ccc(CNCc2ccc(C)cc2C)cc1,–
CCN(CC)c1cc(C)nc(N)n1,+
CCOc1ccc(NC(=O)c2cc(Br)ccc2OC)cc1,–
CN1C(=O)C(O)(CC(=O)c2ccc3c(c2)OCCO3)c2ccccc21 (stereo unspecified),–
Cc1ccc(N2CCN(C3C4CC5CC(C4)CC3C5)CC2)cc1 (stereo unspecified),–
C(=C\c1ccccc1)/CN1CCN(C2CCN(CCc3ccccc3)CC2)CC1,–
NC(=O)C(=O)Nc1ccc(Cl)c(Cl)c1,–
COc1ccc(NC(=O)c2c(NC(=O)CNCCO)sc3c2CCC3)cc1,–
COc1ccccc1N1CCN(C2CCN(Cc3cccc(F)c3)CC2)CC1,+
C=CCOc1ccc(C2C(=C(O)c3ccc(OC)cc3)C(=O)C(=O)N2CCN2CCNCC2)cc1 (stereo unspecified),–
O=C(O)c1ccc(NC(=O)c2ccccc2Cl)cc1,–
O=C(CN(C1CCCCC1)S(=O)(=O)c1ccc(Br)cc1)NCc1ccco1,–
COc1cc(NC(=O)c2ccccc2Cl)c(OC)cc1NC(C)=O,–
O=C(CN(c1ccc([N+](=O)[O-])cc1)S(=O)(=O)c1ccccc1)NCc1cccnc1,–
COc1ccc(C(=O)N2CCN(C3CCC(c4ccccc4)CC3)CC2)cc1OC (stereo unspecified),–
Cc1cccc(C(C)C)c1NC(=O)c1ccc([N+](=O)[O-])cc1,–
COc1ccc(C(=O)c2ccc(N3CCN(C)CC3)c([N+](=O)[O-])c2)cc1,+
